TWEAK-Fn14 inh: inhibitors of TWEAK-Fn14 signaling, primary screen, luciferase reporter cells, uHTS; TWEAK-stimulated Fn14 reporter cells, luciferase luminescence, 8 h; inhibition, % at 10 µM; 2% of 360,000 active; in the data active means inhibition above about 50%
KKLEB cytotox: cytotoxicity in KKLEB CF airway cells, primary screen, cytotoxicity control for CF NF-kB inhibitor project, cell-based, uHTS, fluorescence assay plates. AID 602141, 2011. activity change (cytotoxicity), % at 5 µM. KKLEB CF airway cells viability, ATPlite luminescence, overnight; hits give low values; cells stimulated with P. aeruginosa culture filtrate. 0.36% of 360,000 active;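 active means corrected activity change at or below -50% at 5 µM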
Peg3 promoter: Peg3 promoter-driven luciferase inhibitors, primary screen, cell-based, HeLa, luciferase luminescence | HeLa PEG-Prom luciferase reporter, overnight | inhibition, % at 20 µM | 1.7% of 360,000 active;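 active means inhibition of at least 50% at 20 µM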
CF NFkB inh: inhibitors of PAF-induced NF-kB signaling, primary screen, cell-based, GFP fluorescence, uHTS | KKLEB NF-kB-GFP reporter, GFP fluorescence overnight | inhibition, % at 5 µM | 0.86% of 360,000 active | AID 588850, 2011;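 active means at least 50% inhibition at 5 µM, scaled per plate between neutral and stimulator controls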;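 further: PAF is a Pseudomonas aeruginosa culture filtrate used as stimulus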
TROY signal inh: inhibitors of TROY-driven NF-kB signaling, primary screen, Q293 LMP1-TROYcd cells, NF-kB luciferase, uHTS. Q293 LMP1-TROYcd NF-kB luciferase reporter, 4 h. inhibition, % at 10 µM. 0.98% of 360,000 active. AID 1347056, 2019;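 active means compounds whose plate-normalised and pattern-corrected inhibition of the luciferase reporter signal at the single screening dose is 50% or more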
HIF-2a block: HIF-2a reporter inhibitors, primary screen, luminescence, 786-0 RCC cells; 786-0 RCC cells HIF-2a reporter, luciferase luminescence, overnight; inhibition, % at 18.8 µM; 0.72% of 360,000 active;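 active means inhibition of the luminescence signal of 40% or more relative to plate controls, in a single-dose primary screen at 18.75 µM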
Hits are given with their value. This is a sample that favours compounds with a hit; in the whole collection about 4% have one here.

`Cc1ccc(-c2csc(NC(=O)CSc3nc4ccccc4[nH]3)n2)cc1` gave TWEAK-Fn14 inh 72, KKLEB cytotox inactive, Peg3 promoter inactive, CF NFkB inh inactive, TROY signal inh 57 and HIF-2a block inactive.
Screening O=c1[nH]cnc2c1C(c1ccc(Cl)cc1)c1c(nc[nH]c1=O)O2 returned TWEAK-Fn14 inh inactive, KKLEB cytotox inactive, Peg3 promoter inactive, CF NFkB inh inactive, TROY signal inh inactive and HIF-2a block inactive.
For Cn1c(N)c(C(=O)COC(=O)/C=C/c2ccccc2Cl)c(=O)n(C)c1=O the results were TWEAK-Fn14 inh inactive, KKLEB cytotox inactive, Peg3 promoter inactive, CF NFkB inh inactive, TROY signal inh inactive and HIF-2a block inactive.
`O=C(c1ccc(Cl)nc1)N1CCc2ccccc2C1` gave TWEAK-Fn14 inh 79.3, KKLEB cytotox inactive, Peg3 promoter inactive, CF NFkB inh inactive and HIF-2a block inactive.
`COc1ccc(CNC(=O)COC(=O)C(CCSC)NC(=O)c2ccco2)cc1OC` (stereo not given) gave TWEAK-Fn14 inh inactive, KKLEB cytotox inactive, Peg3 promoter inactive, CF NFkB inh inactive, TROY signal inh inactive and HIF-2a block inactive.
Screening COc1ccc(-c2oc3cccnc3c2/C=C/c2ccc(OC)c(OC)c2)cc1 returned TWEAK-Fn14 inh inactive, KKLEB cytotox inactive, Peg3 promoter inactive, CF NFkB inh inactive, TROY signal inh inactive and HIF-2a block inactive.
`COc1ccc(/C=C/C(=O)O/N=C(\N)c2ccccn2)cc1OC` gave TWEAK-Fn14 inh inactive, KKLEB cytotox inactive, Peg3 promoter inactive, CF NFkB inh inactive, TROY signal inh inactive and HIF-2a block inactive.
COCCCNC1=C(Cl)C(=O)c2ccccc2C1=O was read as TWEAK-Fn14 inh inactive, KKLEB cytotox inactive, Peg3 promoter inactive, CF NFkB inh inactive, TROY signal inh inactive and HIF-2a block 84.3.
Cc1cc(N2CCOCC2)ccc1/C=C\[N+](=O)[O-] was read as TWEAK-Fn14 inh 69.9, KKLEB cytotox inactive, Peg3 promoter 101.8, CF NFkB inh 54.3, TROY signal inh 50.1 and HIF-2a block 54.9.
Screening COc1cc(C(=O)OCC(=O)Nc2cc(C)on2)ccc1OCc1ccccc1Cl returned TWEAK-Fn14 inh inactive, KKLEB cytotox inactive, Peg3 promoter inactive, CF NFkB inh inactive, TROY signal inh inactive and HIF-2a block inactive.
Cc1nc2c(o1)C(=O)c1ccccc1C2=Nc1ccccc1 was read as TWEAK-Fn14 inh 94.7, KKLEB cytotox -84.3, Peg3 promoter 103.8, CF NFkB inh 88.6, TROY signal inh inactive and HIF-2a block inactive.
`COc1ccc(NC(=O)c2oc3ccccc3c2NC(=O)c2ccco2)cc1` gave TWEAK-Fn14 inh 55, KKLEB cytotox inactive, Peg3 promoter inactive, CF NFkB inh inactive, TROY signal inh inactive and HIF-2a block inactive.
Screening O=c1c2cc(Br)ccc2[nH]c(=S)n1Cc1ccccc1 returned TWEAK-Fn14 inh inactive, KKLEB cytotox inactive, Peg3 promoter inactive, CF NFkB inh inactive, TROY signal inh inactive and HIF-2a block inactive.
For CCN1CCN(c2oc(/C=C/c3ccccc3)nc2C#N)CC1 the results were TWEAK-Fn14 inh inactive, KKLEB cytotox inactive, Peg3 promoter inactive, CF NFkB inh inactive, TROY signal inh 52.6 and HIF-2a block inactive.
Screening CCOC(=O)C1CCCN(C(=O)c2cc3nc(-c4cccc(OC)c4)cc(C(F)(F)F)n3n2)C1 (stereo not given) returned TWEAK-Fn14 inh inactive, KKLEB cytotox inactive, Peg3 promoter inactive, CF NFkB inh inactive, TROY signal inh inactive and HIF-2a block inactive.
Screening Cc1nc(Nc2nc3ccccc3o2)nc(C)c1C returned TWEAK-Fn14 inh 57, KKLEB cytotox inactive, Peg3 promoter inactive, CF NFkB inh inactive, TROY signal inh inactive and HIF-2a block inactive.
Cc1ccc(C(=O)O)cc1NS(=O)(=O)c1ccc2ccccc2c1 was read as TWEAK-Fn14 inh inactive, KKLEB cytotox inactive, Peg3 promoter inactive, CF NFkB inh inactive, TROY signal inh inactive and HIF-2a block inactive.
CC(C)CNC(=O)c1c(N)n(/N=C/c2ccccn2)c2nc3ccccc3nc12 was read as TWEAK-Fn14 inh inactive, KKLEB cytotox inactive, Peg3 promoter 53.6, CF NFkB inh inactive, TROY signal inh inactive and HIF-2a block inactive.
COc1ccc(Nc2nc(-c3cccc([N+](=O)[O-])c3)nc3ccccc23)cc1 was read as TWEAK-Fn14 inh 80, KKLEB cytotox inactive, Peg3 promoter inactive, CF NFkB inh inactive, TROY signal inh inactive and HIF-2a block inactive.
For Brc1csc(C=Nc2ccc3c(c2)OCCOCCOCCOCCO3)c1 the results were TWEAK-Fn14 inh inactive, KKLEB cytotox inactive, Peg3 promoter inactive, CF NFkB inh inactive, TROY signal inh inactive and HIF-2a block inactive.
`COC(=O)c1cc(NC(=O)CN(C)Cc2ccccc2)cc(C(=O)OC)c1` gave TWEAK-Fn14 inh 86, KKLEB cytotox inactive, Peg3 promoter inactive, CF NFkB inh inactive, TROY signal inh inactive and HIF-2a block inactive.
For FC(F)(F)c1ccccc1Cc1c(-c2ccccc2)nc2ccc(Cl)cn12 the results were TWEAK-Fn14 inh inactive, KKLEB cytotox inactive, Peg3 promoter inactive, CF NFkB inh inactive, TROY signal inh inactive and HIF-2a block inactive.
For COc1ccc(Nc2oc(COc3cccc(C)c3)nc2C#N)cc1 the results were TWEAK-Fn14 inh 68, KKLEB cytotox inactive, Peg3 promoter inactive, CF NFkB inh inactive, TROY signal inh inactive and HIF-2a block inactive.
For COc1ccc(-c2ccc(SC)nn2)cc1 the results were TWEAK-Fn14 inh 88, KKLEB cytotox inactive, Peg3 promoter inactive, CF NFkB inh inactive, TROY signal inh inactive and HIF-2a block inactive.
For Cc1c(N=C2NC(=O)/C(=C/c3ccc(O)cc3)S2)c(=O)n(-c2ccccc2)n1C the results were TWEAK-Fn14 inh inactive, KKLEB cytotox inactive, Peg3 promoter inactive, CF NFkB inh inactive, TROY signal inh inactive and HIF-2a block inactive.
COC(=O)c1cc(=O)n(Cc2cccs2)c(=Nc2ccccc2)s1 was read as TWEAK-Fn14 inh inactive, KKLEB cytotox inactive, Peg3 promoter inactive, CF NFkB inh inactive, TROY signal inh inactive and HIF-2a block inactive.
Screening Cc1ccn2cc(-c3cccc(NC(=O)c4cccs4)c3)nc2c1 returned TWEAK-Fn14 inh inactive, KKLEB cytotox inactive, Peg3 promoter inactive, CF NFkB inh inactive, TROY signal inh inactive and HIF-2a block inactive.
`O=C(NCc1ccc(F)cc1)C1CC(=O)N(Cc2ccco2)C1` (stereo not given) gave TWEAK-Fn14 inh inactive, KKLEB cytotox inactive, Peg3 promoter inactive, CF NFkB inh inactive, TROY signal inh inactive and HIF-2a block inactive.
